{"source": "PubChem BioAssay (Tox21)", "note": "“And” between values parts separate entries of the source, which are not always exact repeats. Equal entries are not always repeated. Records with an inconclusive call do not appear. Unmarked numbers belong to inactive results. The source made the active and inactive calls. Calls come from the whole dose curve; as a rule, active = well fitted curve in the direction sought with a large enough effect in the repeat runs; inconclusive = weak or mixed curves; inactive = no such curve, though single readings can be large; an effect the other way counts as inactive or inconclusive. % is set by controls: 0 for no effect and ±100 for the full control effect."}
{"test_system": "not listed separately", "assay": "Caspase-3/7 induction in HepG2 cells by small molecules, qHTS cell viability counter screen (AID 1346981); note: nearly all actives have a fitted effect of over 30% in size", "settings": "CellTiter-Fluor fluorescence, 17 h; series mostly up to 92.4 µM; activity change, negative = cytotoxicity: at the top concentration", "outline": "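Viability determined by CellTiter-Fluor fluorescence in HepG2 wells also used for the luminescent Caspase-Glo 3/7 read. Compounds were present for 16 hr at 37 C, 5% CO2 before reagent addition.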"}
{"smiles": "Oc1ccc(C2CNCCc3c2cc(O)c(O)c3Cl)cc1", "note": "(centres undefined)", "activity change, negative = cytotoxicity": "1.36% [at 42.5 µM]"}
{"smiles": "CCOC(C)(C)C", "activity change, negative = cytotoxicity": "5.08%"}
{"smiles": "CC(=O)Nc1c(I)cc(I)c(C(=O)O)c1I", "activity change, negative = cytotoxicity": "1.64% [at 42.5 µM]"}
{"smiles": "N=C(N)c1ccccc1", "activity change, negative = cytotoxicity": "-2.17%"}
{"smiles": "COc1cc(C(=O)N2CCCCCCC2)cc(OC)c1OC", "activity change, negative = cytotoxicity": "-1.84% [at 42.5 µM]"}
{"smiles": "NS(=O)(=O)c1ccc(C(=O)O)cc1", "activity change, negative = cytotoxicity": "3.04% [at 42.5 µM]"}
{"smiles": "CC(NC(CCc1ccccc1)C(=O)O)C(=O)N1C(=O)N(C)CC1C(=O)O", "note": "(centres undefined)", "activity change, negative = cytotoxicity": "1.47% [at 42.5 µM]"}
{"smiles": "Cc1ccc(Cl)cc1Cl", "activity change, negative = cytotoxicity": "-1.63%"}
{"smiles": "COCCc1ccc(OCC(O)CNC(C)C)cc1", "note": "(centres undefined)", "Potency": "inactive"}
{"smiles": "CCOC(=O)c1cccc(N)c1", "activity change, negative = cytotoxicity": "3.25% [at 42.5 µM]"}
{"smiles": "CCN(CC)CCOCCOC(=O)C1(c2ccccc2)CCCC1", "activity change, negative = cytotoxicity": "-10.5% [at 42.5 µM]"}
{"smiles": "CCCN(CCC)CCc1cccc2c1CC(=O)N2", "activity change, negative = cytotoxicity": "0.504% [at 42.5 µM]"}
{"smiles": "NC(=O)c1cn(Cc2c(F)cccc2F)nn1", "activity change, negative = cytotoxicity": "3.65% [at 42.5 µM]"}
{"smiles": "CC(C)CNCC(C)C", "activity change, negative = cytotoxicity": "2.94%"}
{"smiles": "O=c1n(CCO)c(=O)n(CCO)c(=O)n1CCO", "Potency": "inactive"}
{"smiles": "NS(=O)(=O)c1cc(C(=O)O)cc(N2CCCC2)c1Oc1ccccc1", "activity change, negative = cytotoxicity": "0.711% [at 42.5 µM]"}
{"smiles": "CN1CC(=O)NC1=N", "activity change, negative = cytotoxicity": "11% [at 42.5 µM]"}
{"smiles": "CCCCCCOC(=O)CCCCC(=O)OCCCCCC", "activity change, negative = cytotoxicity": "6.28%"}
{"smiles": "COc1c(N2C[C@@H]3CCCN[C@@H]3C2)c(F)cc2c(=O)c(C(=O)O)cn(C3CC3)c12", "activity change, negative = cytotoxicity": "4.09% [at 42.5 µM]"}
{"smiles": "CO[C@]12C[C@@H](COC(=O)c3cncc(Br)c3)CN(C)[C@@H]1Cc1cn(C)c3cccc2c13", "activity change, negative = cytotoxicity": "0.162% [at 42.5 µM]"}
{"smiles": "CC(C)(O)C#CC(C)(C)O", "activity change, negative = cytotoxicity": "1.87%"}
{"smiles": "NC(=O)Nc1ccccc1", "activity change, negative = cytotoxicity": "1.66%"}
{"smiles": "N=c1nc(N2CCCCC2)cc(N)n1O", "activity change, negative = cytotoxicity": "3.37% [at 42.5 µM]"}
{"smiles": "CCN1CCC[C@H]1CNC(=O)c1c(O)c(Cl)cc(Cl)c1OC", "activity change, negative = cytotoxicity": "-1.58% [at 42.5 µM]"}
{"smiles": "CCc1cccc2c(CCO)c[nH]c12", "activity change, negative = cytotoxicity": "11.1% [at 42.5 µM]"}
{"smiles": "NS(=O)(=O)c1cc2c(cc1Cl)NC(C1CC3C=CC1C3)NS2(=O)=O", "note": "(centres undefined)", "activity change, negative = cytotoxicity": "3.68% [at 42.5 µM]"}
{"smiles": "O=C(O)CCCc1ccccc1", "activity change, negative = cytotoxicity": "-1.47% [at 42.5 µM]"}
{"smiles": "Cn1cc(S(C)=O)c(=O)c2ccc(F)cc21", "note": "(centres undefined)", "activity change, negative = cytotoxicity": "-0.38% [at 42.5 µM]"}
{"target": "Nuclear receptor subfamily 1 group I member 2 (Homo sapiens) (UniProt O75469)", "sequence (O75469 whole entry, looked up)": "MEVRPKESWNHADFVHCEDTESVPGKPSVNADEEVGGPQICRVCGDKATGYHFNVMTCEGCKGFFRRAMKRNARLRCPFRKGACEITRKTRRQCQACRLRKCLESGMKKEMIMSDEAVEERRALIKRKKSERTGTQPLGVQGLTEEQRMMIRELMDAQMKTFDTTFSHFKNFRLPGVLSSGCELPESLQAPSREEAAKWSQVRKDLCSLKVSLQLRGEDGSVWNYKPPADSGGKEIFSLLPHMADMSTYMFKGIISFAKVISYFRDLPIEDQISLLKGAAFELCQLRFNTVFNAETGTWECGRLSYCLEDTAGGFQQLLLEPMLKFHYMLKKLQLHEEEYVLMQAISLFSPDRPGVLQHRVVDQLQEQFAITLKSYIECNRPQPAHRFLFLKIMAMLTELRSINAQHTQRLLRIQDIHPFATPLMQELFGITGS", "assay": "Human pregnane X receptor (PXR) small molecule agonists, qHTS assay (AID 1346982); note: nearly all actives have a fitted effect of over 35% in size; note: potency is the fitted concentration of half-maximal effect", "settings": "PXR-Luc HepG2, CYP3A4 luciferase reporter, 24 h; series mostly up to 92.4 µM; activation: at the top concentration", "outline": "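Compound-induced hPXR transactivation of a CYP3A4 luciferase reporter was scored in HepG2 PXR-Luc cells over 24 hr at 37 C, 5% CO2, by luminescence.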"}
{"smiles": "CC(C)(C)c1ccc(O)c(O)c1", "Potency": "63.2 µM (active) and 27.3 µM (active)"}
{"smiles": "Oc1ccc(C2CNCCc3c2cc(O)c(O)c3Cl)cc1", "note": "(centres undefined)", "activation": "1.08% [at 42.5 µM]"}
{"smiles": "CCOC(C)(C)C", "activation": "3.93%"}
{"smiles": "CC(=O)Nc1c(I)cc(I)c(C(=O)O)c1I", "activation": "-4.49% [at 42.5 µM]"}
{"smiles": "N=C(N)c1ccccc1", "activation": "10.9%"}
{"smiles": "Cc1cnc(NS(=O)(=O)c2ccc(N)cc2)nc1", "activation": "-1.86% [at 42.5 µM]"}
{"smiles": "NS(=O)(=O)c1ccc(C(=O)O)cc1", "activation": "-6.67% [at 42.5 µM]"}
{"smiles": "CC(NC(CCc1ccccc1)C(=O)O)C(=O)N1C(=O)N(C)CC1C(=O)O", "note": "(centres undefined)", "activation": "-5.15% [at 42.5 µM]"}
{"smiles": "N#Cc1ccc(C2CCCc3cncn32)cc1", "note": "(centres undefined)", "activation": "-4.81% [at 42.5 µM]"}
{"smiles": "Cc1ccc(Cl)cc1Cl", "activation": "10.8%"}
{"smiles": "CCOC(=O)c1cccc(N)c1", "activation": "-8.87% [at 42.5 µM]"}
{"smiles": "CCCN(CCC)CCc1cccc2c1CC(=O)N2", "activation": "2.36% [at 42.5 µM]"}
{"smiles": "NC(=O)c1cn(Cc2c(F)cccc2F)nn1", "activation": "5.42% [at 42.5 µM]"}
{"smiles": "CC(C)CNCC(C)C", "activation": "-0.687%"}
{"smiles": "O=c1n(CCO)c(=O)n(CCO)c(=O)n1CCO", "activation": "1.21%"}
{"smiles": "NS(=O)(=O)c1cc(C(=O)O)cc(N2CCCC2)c1Oc1ccccc1", "activation": "-8.5% [at 42.5 µM]"}
{"smiles": "CN1CC(=O)NC1=N", "activation": "0.0866% [at 42.5 µM]"}
{"smiles": "CCCCCCOC(=O)CCCCC(=O)OCCCCCC", "activation": "-3.1%"}
{"smiles": "COc1c(N2C[C@@H]3CCCN[C@@H]3C2)c(F)cc2c(=O)c(C(=O)O)cn(C3CC3)c12", "activation": "-9.43% [at 42.5 µM]"}
{"smiles": "CO[C@]12C[C@@H](COC(=O)c3cncc(Br)c3)CN(C)[C@@H]1Cc1cn(C)c3cccc2c13", "activation": "3.27% [at 42.5 µM]"}
{"smiles": "CC(C)(O)C#CC(C)(C)O", "activation": "4.15%"}
{"smiles": "COc1ccc(CCN(C)CCCC(C#N)(c2cc(OC)c(OC)c(OC)c2)C(C)C)cc1OC", "note": "(centres undefined)", "Potency": "4.73 µM (active)"}
{"smiles": "NC(=O)Nc1ccccc1", "activation": "-4.87%"}
{"smiles": "N=c1nc(N2CCCCC2)cc(N)n1O", "activation": "-9.18% [at 42.5 µM]"}
{"smiles": "CCC(C)S", "note": "(centres undefined)", "activation": "-2.18% [at 3.27 µM]"}
{"smiles": "CCc1cccc2c(CCO)c[nH]c12", "activation": "0.675% [at 42.5 µM]"}
{"smiles": "NS(=O)(=O)c1cc2c(cc1Cl)NC(C1CC3C=CC1C3)NS2(=O)=O", "note": "(centres undefined)", "activation": "-22% [at 42.5 µM]"}
{"smiles": "O=C(O)CCCc1ccccc1", "activation": "-3.85% [at 42.5 µM]"}
{"smiles": "Cn1cc(S(C)=O)c(=O)c2ccc(F)cc21", "note": "(centres undefined)", "activation": "-8.86% [at 42.5 µM]"}
{"smiles": "CC(=O)OCC(CCn1cnc2cnc(N)nc21)COC(C)=O", "activation": "-0.549% [at 42.5 µM]"}
{"target": "Nuclear receptor subfamily 1 group I member 2 (Rattus norvegicus) (UniProt Q9R1A7)", "sequence (Q9R1A7 whole entry, looked up)": "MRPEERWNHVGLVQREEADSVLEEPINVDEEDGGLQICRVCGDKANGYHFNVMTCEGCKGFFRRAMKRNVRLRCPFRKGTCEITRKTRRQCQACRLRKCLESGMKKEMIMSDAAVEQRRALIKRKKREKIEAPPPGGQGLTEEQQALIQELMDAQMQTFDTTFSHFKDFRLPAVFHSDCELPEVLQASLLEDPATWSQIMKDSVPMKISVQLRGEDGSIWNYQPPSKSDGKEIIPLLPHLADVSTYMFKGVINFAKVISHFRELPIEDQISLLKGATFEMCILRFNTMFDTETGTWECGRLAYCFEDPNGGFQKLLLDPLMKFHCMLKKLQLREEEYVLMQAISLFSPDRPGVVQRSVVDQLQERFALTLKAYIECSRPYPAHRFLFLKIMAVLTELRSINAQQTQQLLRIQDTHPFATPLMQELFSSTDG", "assay": "Rat pregnane X receptor (rPXR) activation by small molecules, qHTS assay (AID 1346983); note: nearly all actives have a fitted effect of over 20% in size", "settings": "rPXR luciferase reporter cells, One-Glo luminescence, 24 h; hits give high values", "outline": "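Cell-based rPXR activation assay: rPXR cells, 2,000 per well, rested 5hr at 37 C, then exposed to compounds in DMSO for 24 hr at 37 C. Luciferase activity read by One-Glo luminescence after 30 min at room temperature.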", "units": {"max activation": "%"}}
{"smiles": "CC(=O)Nc1c(I)cc(I)c(C(=O)O)c1I", "max activation": -2.53}
{"smiles": "COc1cc(C(=O)N2CCCCCCC2)cc(OC)c1OC", "max activation": -0.931}
{"smiles": "COCCc1ccc(OCC(O)CNC(C)C)cc1", "note": "(centres undefined)", "max activation": -0.133}
{"smiles": "CCCC(=O)O[C@]1(C(=O)CO)CC[C@H]2[C@@H]3CCC4=CC(=O)CC[C@]4(C)[C@H]3[C@@H](O)C[C@@]21C", "max activation": 8.95}
{"smiles": "CCN(CC)CCOCCOC(=O)C1(c2ccccc2)CCCC1", "max activation": 0.476}
{"smiles": "NC(=O)c1cn(Cc2c(F)cccc2F)nn1", "max activation": -1.62}
{"smiles": "NS(=O)(=O)c1cc(C(=O)O)cc(N2CCCC2)c1Oc1ccccc1", "max activation": 1.61}
{"smiles": "CN1CC(=O)NC1=N", "max activation": -5.88}
{"smiles": "COc1c(N2C[C@@H]3CCCN[C@@H]3C2)c(F)cc2c(=O)c(C(=O)O)cn(C3CC3)c12", "max activation": -3.75}
{"smiles": "CCN1CCC[C@H]1CNC(=O)c1c(O)c(Cl)cc(Cl)c1OC", "max activation": -0.579}
{"smiles": "CC(=O)OCC(CCn1cnc2cnc(N)nc21)COC(C)=O", "max activation": -0.776}
